Screens as filed in PubChem.
SRC1 inh = inhibitors of human steroid receptor coactivator 1 (SRC1) | HEK293 GAL4-SRC1 luciferase reporter, luminescence | inhibition, % at 3.6 µM | 0.12% of 360,000 active | AID 588354;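 active = inhibition above the campaign mean plus 3 SD, with each screening campaign given its own cutoff, cut at about 60% in these data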
NCOA3 inh = inhibitors of human steroid receptor coactivator 3 (SRC3) | HEK293 GAL4-SRC3 luciferase reporter, luminescence | inhibition, % at 3.6 µM | 0.17% of 360,000 active | AID 588352;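 active = inhibition above a per-campaign cutoff, the mean of all compounds plus 3 SD, cut at about 60% in these data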;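 also: higher means less SRC3-driven luciferase light from the GAL4 reporter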
NCOA2 inhibitor = inhibits human steroid receptor coactivator 2; inhibition, % at 9 µM; 0.17% of 370,000 active; Q15596; HEK293 GAL4-SRC2 luciferase reporter, luminescence; AID 651957;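 active = inhibition above the mean inhibition of all tested compounds plus 3 SD, set per campaign, cut at about 52% in these data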
COUP-TFII inh = NR2F2 (human) inhibition, primary screen; P24468; HEK293T NGFI-A luciferase reporter, luminescence; inhibition, % at 8.6 µM; 0.7% of 370,000 active;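 active = inhibition above a per-plate cutoff, mean inhibition of test wells between control levels plus 3 SD, cut at about 38% in these data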;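 also: cells cotransfected with COUP-TFII expression vector driving the NGFI-A reporter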
Target sequence (P24468 whole entry, looked up): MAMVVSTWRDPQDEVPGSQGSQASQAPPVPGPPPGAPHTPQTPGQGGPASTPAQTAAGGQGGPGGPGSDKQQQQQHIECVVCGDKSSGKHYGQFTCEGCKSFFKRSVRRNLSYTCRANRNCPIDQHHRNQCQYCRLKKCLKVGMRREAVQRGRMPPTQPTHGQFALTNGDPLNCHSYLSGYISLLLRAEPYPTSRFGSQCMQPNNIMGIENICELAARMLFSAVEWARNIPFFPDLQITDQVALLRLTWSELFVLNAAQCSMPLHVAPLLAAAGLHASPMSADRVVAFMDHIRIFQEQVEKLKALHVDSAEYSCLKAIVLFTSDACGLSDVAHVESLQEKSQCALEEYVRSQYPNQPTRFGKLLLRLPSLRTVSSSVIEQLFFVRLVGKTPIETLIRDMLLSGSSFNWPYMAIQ
LRH-1 inv ag = NR5A2 inverse agonism in reporter assay. inhibition, % at 3.6 µM. AID 602396. HEK293T StAR-luciferase reporter, LRH-1 transfected, 24 h. 0.13% of 360,000 active;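 active = inhibition above the mean inhibition of all tested compounds plus 3 SD, cut at about 73% in these data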
Gli-Sufu antag = blocks Gli-Sufu signaling in a luciferase reporter | Sufu-KO-LIGHT fibroblasts, Gli luciferase reporter luminescence | inhibition, % at 5 µM | 0.74% of 340,000 active;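 active = inhibition above about 55%, limit read from the data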
A number is an active result; . = inactive; / = no result given. Sampled rows, rich in hits. Any-hit rate of the full collection: about 1.3%.

SMILES	SRC1 inh	NCOA3 inh	NCOA2 inhibitor	COUP-TFII inh	LRH-1 inv ag	Gli-Sufu antag
NC(=S)NNc1ccnc2cc(Cl)ccc12	.	.	.	.	.	.
O=C(O)COc1ccc(-c2nccc(-c3ccccn3)n2)cc1	.	.	67.1	41.2	.	.
CC(=NNC(=S)Nc1cccc(C)c1)c1ccccn1	72.9	72.2	.	.	86.0	82.0
O=C1C=CC(=O)N1Cc1ccccc1	.	.	.	61	.	.
COc1cc(-n2c(C)nc3cc(C(=O)N4CCCCC4)ccc32)cc(OC)c1OC	/	/	.	.	/	/
COc1ccccc1NC1=C(N2CCCCC2)C(=O)c2ccccc2C1=O	74	80	/	/	97	.
O=c1[nH]cnc2c1sc1nc(-c3ccccc3)c3c(c12)CCCC3	.	.	.	.	.	.
Brc1ccc(N/N=C(/N=Nc2nn[nH]n2)c2ccccc2)cc1	.	63.4	.	.	.	.
C/C(=N\NC(=O)c1ccccc1OCc1ccc(F)cc1)c1ccccn1	.	.	.	.	.	.
OC[C@@H]1CN(Cc2ccc(-c3ccccc3)cc2)C[C@H](n2cnc3c(NCc4ccco4)ncnc32)O1	.	.	.	52	.	/
COc1cc(C(=O)/C=C/c2cccnc2)c([N+](=O)[O-])cc1OC	.	.	60.6	.	.	.
O=C(/C=C/c1ccc(O)cc1)c1ccc(NC2=C(N3CCCCC3)C(=O)c3ccccc3C2=O)cc1	.	.	.	.	76	.
CC(=O)Nc1ccc(OCC(C)CN2CCC(C(O)(c3ccccc3)c3ccccc3)CC2)cc1 (stereo unspecified)	/	/	.	.	/	/
Nc1nc2cc3c(cc2cc1C(=O)NCc1cccnc1)OCO3	/	/	.	.	/	/
CC(=O)c1ccc(NC(=S)N2CC(C)CC(C)C2)cc1 (stereo unspecified)	.	.	.	.	.	.
CCc1ccc(/C=C2\SC(=S)N(CCCC(=O)NC3=NCCS3)C2=O)cc1	.	.	55	.	.	/
COC(=O)[C@]12C[C@H](CC(=O)N3CCC(c4ccccc4)CC3)C(=O)N(Cc3ccco3)C1=C[C@H](COCc1ccccc1)O[C@@H]2C	/	/	.	.	/	/
O=C(O)CCCCCCCC(=O)O	.	.	.	.	.	.
CCOc1ccc(/C=C2\SC(=S)N(CCC(=O)O)C2=O)cc1	.	.	70	.	.	.
C=CCN(C)CC#Cc1ccc(C)cc1	/	/	.	.	/	/
Cc1ccc(Nc2nc(-c3c(C)nc4ccccn34)cs2)cc1	.	.	.	.	.	62.3
Cc1ccsc1S(=O)(=O)n1c(CN2CCOCC2)nc2ccccc21	/	/	.	.	/	/
Cc1cn2c(-c3cccnc3)nnc2s1	.	.	.	.	.	.
CC(C)C(C#CC1CC1)NCc1ccc2c(c1)OCO2 (stereo unspecified)	/	/	.	.	/	/
CC(=O)N1CCc2c1cccc2S(=O)(=O)NC(CC(C)C)C(=O)Nc1ccc(Cl)c(Cl)c1 (stereo unspecified)	/	/	.	.	/	/
SMILES	SRC1 inh	NCOA3 inh	NCOA2 inhibitor	COUP-TFII inh	LRH-1 inv ag	Gli-Sufu antag
CCOc1ccccc1C(=O)N1CCN(c2cccc(Cl)c2)CC1	.	.	.	.	.	58.7
N=c1c2c(-c3ccccc3)c(-c3ccccc3)n(Cc3ccco3)c2ncn1CCCO	.	.	.	.	.	.
CCCOC(c1ccccc1)(c1ccc(C(F)(F)F)cc1)C(Oc1nc(C)cc(C)n1)C(=O)O (stereo unspecified)	61.0	71.0	.	.	81.1	.
O=C(Nc1ccc([N+](=O)[O-])cc1)Nc1nc(-c2ccc(Cl)s2)cs1	.	.	.	.	.	60.5
COC(=O)C1CN(Cc2ccc(C)cc2)CCS(=O)(=O)N1Cc1cn(Cc2ccc(Cl)cc2)nn1 (stereo unspecified)	/	/	.	.	/	/
COc1ccccc1NC(=S)NN=C(C)c1ccccn1	65.1	.	.	.	82.3	85.0
O=C(O)CCCCCCCCCCC1CCC(O)C1O (stereo unspecified)	.	.	.	40.8	.	.
O=C(NCc1ccccc1)C1=C[C@H](C2CCCCC2)C[C@H](OCCCCO)O1	.	.	.	.	.	.
COc1ccccc1CC(=O)NC1CC1	.	.	.	.	.	/
COC(=O)C1CN(C2CCCC2)CCS(=O)(=O)N1Cc1ccc(F)cc1 (stereo unspecified)	/	/	.	.	/	/
CN(c1ncnc(N)c1[N+](=O)[O-])C1CCCCC1	71.2	63.3	57.5	.	.	.
Nc1ncnc2c1ncn2[C@@H]1O[C@H](CO)[C@@H](O)[C@H]1O	.	.	.	.	.	.
C/C(=N\Nc1nc2ccccc2[nH]1)c1ccccn1	74.7	79.4	.	.	84.1	/
COc1ccc(Br)cc1/C=C/C(=O)c1ccc(NC(C)=O)cc1	.	71.1	61.2	.	.	.
NNC(=O)COc1ccc(-c2nccc(-c3ccc(F)cc3)n2)cc1	.	.	53.2	.	.	.
CCN(CC)Cc1c(O)ccc2c([N+](=O)[O-])c(C)n(-c3ccc(OC)cc3)c12	61	.	.	.	.	.
S=C(NN=Cc1ccccn1)N(Cc1ccccn1)Cc1ccccn1	.	.	.	.	.	82
CC(=O)Nc1ccc(-c2ccnc3c2CC(C)(C(=O)NCc2ccco2)O3)cc1 (stereo unspecified)	.	.	.	.	.	/
COc1cccc(-c2nnc3sc(-c4ccccn4)nn23)c1	.	.	.	.	.	.
COC(=O)C1CN(Cc2cn(CCC3OCCO3)nn2)CCS(=O)(=O)N1Cc1ccc(OC)cc1 (stereo unspecified)	/	/	.	.	/	/
c1ccc(CNC2CCC23CCC(c2ccccc2)CC3)cc1 (stereo unspecified)	/	/	.	.	/	/
CCc1ccc(/C=C2\SC(=S)N(CCCC(=O)Nc3cc(C)on3)C2=O)cc1	.	.	77	.	.	/
CS(=O)(=O)N[C@@H]1C[C@@H]2O[C@@H](CO)CC[C@@H]2O[C@@H]1CCc1ccc(-c2ccccc2F)cc1	/	/	.	.	/	/
Cc1cc(=O)[nH]c(NN=Cc2cc(Br)ccc2O)n1	.	.	.	.	.	76.2
O=C(CCl)NC(Cc1ccccc1)c1ccccc1 (stereo unspecified)	.	.	56.6	.	.	.
SMILES	SRC1 inh	NCOA3 inh	NCOA2 inhibitor	COUP-TFII inh	LRH-1 inv ag	Gli-Sufu antag
CN(C)CCNc1ccc(CO)c2sc3ccc(O)cc3c(=O)c12	79.2	.	.	.	.	76.7
N=c1c2c(-c3ccccc3)c(-c3ccccc3)n(Cc3ccco3)c2ncn1CCO	.	63	.	.	.	.
Cc1ccc(NC(=O)CSc2nnc(-c3cc(-c4ccc(Cl)cc4)n[nH]3)n2N)cc1	/	/	.	.	/	/
CCCNC(=O)c1ccc2c(=O)c(O)c(-c3ccc(C)cc3)[nH]c2c1	.	.	.	.	.	.
COc1ccc(-c2cc(-c3nnc(SCC(=O)N4CCOCC4)n3N)[nH]n2)cc1	/	/	.	.	/	/
COc1ccc(-c2nnc(SCc3c(F)cccc3F)n2N)cc1	/	/	.	.	/	/
CC(=O)Nc1cc2nn(-c3ccccc3)nc2cc1Cl	.	.	.	.	.	.
